# Assay results reported in the supplement of paper PMC8728848.
# This is one part of a sample in which the strongest signals are shown more often than they occur.
# Columns and labels:
# Test in all cases: glycan array binding signal (z-score within array); higher = stronger binding
# Details in all cases: glycan notation: IUPAC condensed, linker removed
# [1] = target: Fuc(a1-2)Gal(b1-3)GalNAc(b1-4)[Neu5Ac(a2-3)]Gal(b1-4)Glc
# Summary of the method: (§1)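 Glycan array data were curated from 3228 arrays in the Consortium for Functional Glycomics database and kept only where the protein sequence was available. Glycan names were converted to IUPAC-condensed notation, and columns mapping to the same glycan were averaged. The binding signal is a within-array Z-score, averaged across arrays of the same protein sequence at different concentrations or buffers and across linkers. Negative Z-scores can be read as non-binding.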
# Fuc(a1-2)Gal(b1-4)GlcNAc = target: Fuc(a1-2)Gal(b1-4)GlcNAc
# Summary of the method: as §1
# [2] = target: Fuc(a1-2)[Gal(a1-4)]Gal(b1-4)GlcNAc
# Summary of the method: as §1
# [3] = target: Fuc(a1-3)[Gal(b1-4)]GlcNAc(b1-4)Gal(b1-4)[Fuc(a1-3)]GlcNAc
# Summary of the method: as §1
# [4] = target: Fuc(a1-3)[Gal3S(b1-4)]GlcNAc
# Summary of the method: as §1
# Fuc(a1-4)GlcNAc = target: Fuc(a1-4)GlcNAc
# Summary of the method: as §1
# [5] = target: Gal(b1-3)GlcNAc(b1-3)Gal(b1-4)GlcNAc
# Summary of the method: as §1
# [6] = target: Gal3S(b1-3)[Fuc(a1-4)]GlcNAc
# Summary of the method: as §1
# Gal3S6S(b1-4)GlcNAc = target: Gal3S6S(b1-4)GlcNAc
# Summary of the method: as §1
# Gal4S6S(b1-4)GlcNAc = target: Gal4S6S(b1-4)GlcNAc
# Summary of the method: as §1
# [7] = target: GlcNAc(a1-3)Gal(b1-4)GlcNAc
# Summary of the method: as §1
# [8] = target: GlcNAc(a1-6)Gal(b1-4)GlcNAc
# Summary of the method: as §1
# GlcNAc(b1-3)Gal = target: GlcNAc(b1-3)Gal
# Summary of the method: as §1
# [9] = target: GlcNAc(b1-3)Gal(b1-3)GalNAc
# Summary of the method: as §1
# GlcNAc(b1-3)Gal(b1-4)Glc = target: GlcNAc(b1-3)Gal(b1-4)Glc
# Summary of the method: as §1
# [10] = target: GlcNAc(b1-3)[GlcNAc(b1-6)]Gal(b1-4)GlcNAc
# Summary of the method: as §1
# [11] = target: GlcNAc(b1-3)[GlcNAc(b1-6)]GlcNAc(b1-4)GlcNAc
# Summary of the method: as §1
# [12] = target: Man(a1-2)Man(a1-3)[Man(a1-6)]Man(a1-6)[Man(a1-2)Man(a1-3)]Man(b1-4)GlcNAc(b1-4)GlcNAc
# Summary of the method: as §1
# [13] = target: Neu5Ac(a2-3)Gal(b1-4)[Fuc(a1-3)]GlcNAc(b1-3)Gal(b1-4)GlcNAc
# Summary of the method: as §1
# [14] = target: Neu5Gc(a2-3)Gal(b1-3)[Fuc(a1-4)]GlcNAc
# Summary of the method: as §1
# [15] = target: Neu5Gc(a2-3)Gal(b1-4)GlcNAc
# Summary of the method: as §1
binder,measurement,setting,value
"F17fG (Escherichia coli), Q9RH91 (protein) MTNFYKVFLAVFILVCCNISHAAVSFIGSTENDVGPSQGSYSSTHAMDNLPFVYNTGHNIGYQNANVWRISGGFCVGLDGKVDLPVVGSLDGQSIYGLTEEVGLLIWMGDTNYSRGTAMSGNSWENVFSGWCVGNYVSTQGLSVHVRPVILKRNSSAQYSVQKTSIGSIRMRPYNGSSAGSVQTTVNFSLNPFTLNDTVTSCRLLTPSAVNVSLAAISAGQLPSSGDEVVAGTTSLKLQCDAGVTVWATLTDATTPSNRSDILTLTGASTATGVGLRIYKNTDSTPLKFGPDSPVKGNENQWQLSTGTETSPSVRLYVKYVNTGEGINPGTVNGISTFTFSYQ",glycan array binding signal (z-score),[1],-0.197
same,glycan array binding signal (z-score),Fuc(a1-2)Gal(b1-4)GlcNAc,-0.322
same,glycan array binding signal (z-score),[2],-0.127
same,glycan array binding signal (z-score),[3],-0.238
same,glycan array binding signal (z-score),[4],-0.234
same,glycan array binding signal (z-score),Fuc(a1-4)GlcNAc,-0.38
same,glycan array binding signal (z-score),[5],-0.3
same,glycan array binding signal (z-score),[6],-0.253
same,glycan array binding signal (z-score),Gal3S6S(b1-4)GlcNAc,0.156
same,glycan array binding signal (z-score),Gal4S6S(b1-4)GlcNAc,0.026
same,glycan array binding signal (z-score),[7],-0.323
same,glycan array binding signal (z-score),[8],-0.364
same,glycan array binding signal (z-score),GlcNAc(b1-3)Gal,5.09
same,glycan array binding signal (z-score),[9],5.89
same,glycan array binding signal (z-score),GlcNAc(b1-3)Gal(b1-4)Glc,4.83
same,glycan array binding signal (z-score),[10],6.97
same,glycan array binding signal (z-score),[11],0.169
same,glycan array binding signal (z-score),[12],-0.263
same,glycan array binding signal (z-score),[13],-0.23
same,glycan array binding signal (z-score),[14],-0.305
same,glycan array binding signal (z-score),[15],-0.278
